# Reference: PubChem BioAssay (NCATS)
# Records with an inconclusive call do not appear. Activity calls are given as the source filed them. The call rests on the fitted dose curve; in most records, active means well fitted curve in the direction sought with a large enough effect; inconclusive means small, poorly fitted or top-dose-only effect, or another doubt; inactive means no such curve, though single readings can be large; an effect the other way counts as inactive or inconclusive.
# Columns and labels:
# [1] = Quantitative High-Throughput drug screen in 47 multiple myeloma cell lines against the NCATS MIPE library collection: KMS20_JCRB cell viability assay (AID 1918973); further: nearly all actives have a fitted effect of over 45% in size
# How it was run: (§1)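 qHTS of the MIPE 4.0 collection: 500 myeloma cells/well, 48 h drug exposure at 37C in 5% CO2, then CellTiter-Glo for 5 min at room temperature before luminescence reading.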
# [2] = Quantitative High-Throughput drug screen in 47 multiple myeloma cell lines against the NCATS MIPE library collection: KMS21BM_JCRB cell viability assay (AID 1918974); conditions: ATP luminescence, 48 h; viability: at 45.8 µM (top of the series) unless noted
# How it was run: as §1
# [3] = Quantitative High-Throughput drug screen in 47 multiple myeloma cell lines against the NCATS MIPE library collection: KMS26_JCRB cell viability assay (AID 1918975); further: nearly all actives have a fitted effect of over 45% in size
# How it was run: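 Luminescent ATP measurement with CellTiter-Glo gives viability, scaled between DMSO-only wells (100%) and media-only wells (0%). Cells, 500 per well, faced library compounds for 48 hours at 37C.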
# [4] = Quantitative High-Throughput drug screen in 47 multiple myeloma cell lines against the NCATS MIPE library collection: MMM1_PLB cell viability assay (AID 1918976); further: nearly all actives have a fitted effect of over 35% in size
# How it was run: (§2)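 Readout: median RLU from CellTiter-Glo after 5 min at room temperature. Preceding step was 48 h drug treatment of 500 cells/well at 37 °C, 5% CO2, with DMSO-only and media-only control wells.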
# [5] = Quantitative High-Throughput drug screen in 47 multiple myeloma cell lines against the NCATS MIPE library collection: MOLP8_DSMZ cell viability assay (AID 1918977); further: nearly all actives have a fitted effect of over 45% in size
# How it was run: as §2
# [6] = Quantitative High-Throughput drug screen in 47 multiple myeloma cell lines against the NCATS MIPE library collection: NCIH929_DSMZ cell viability assay (AID 1918978); further: nearly all actives have a fitted effect of over 35% in size
# How it was run: as §2
# [7] = Quantitative High-Throughput drug screen in 47 multiple myeloma cell lines against the NCATS MIPE library collection: OCIMY1_PLB cell viability assay (AID 1918979); further: nearly all actives have a fitted effect of over 35% in size
# How it was run: as §2
# [8] = Quantitative High-Throughput drug screen in 47 multiple myeloma cell lines against the NCATS MIPE library collection: MM1R_ATCC cell viability assay (AID 1918981); further: nearly all actives have a fitted effect of over 35% in size
# How it was run: as §2
# [9] = Quantitative High-Throughput drug screen in 47 multiple myeloma cell lines against the NCATS MIPE library collection: LP1_DSMZ cell viability assay (AID 1918982); further: nearly all actives have a fitted effect of over 35% in size
# How it was run: as §2
# [10] = Quantitative High-Throughput drug screen in 47 multiple myeloma cell lines against the NCATS MIPE library collection: KMS28PE_JCRB cell viability assay (AID 1918983); further: nearly all actives have a fitted effect of over 35% in size
# How it was run: as §2
# [11] = Quantitative High-Throughput drug screen in 47 multiple myeloma cell lines against the NCATS MIPE library collection: L363_DSMZ cell viability assay (AID 1918984); further: nearly all actives have a fitted effect of over 40% in size
# How it was run: as §2
# [12] = Quantitative High-Throughput drug screen in 47 multiple myeloma cell lines against the NCATS MIPE library collection: KMS34_JCRB cell viability assay (AID 1918985); further: nearly all actives have a fitted effect of over 40% in size
# How it was run: as §2
# [13] = Quantitative High-Throughput drug screen in 47 multiple myeloma cell lines against the NCATS MIPE library collection: OCIMY7_PLB cell viability assay (AID 1918987); further: nearly all actives have a fitted effect of over 65% in size
# How it was run: as §2
# [14] = Quantitative High-Throughput drug screen in 47 multiple myeloma cell lines against the NCATS MIPE library collection: OCIMY5_PLB cell viability assay (AID 1918988); further: nearly all actives have a fitted effect of over 65% in size
# How it was run: as §2
# [15] = Quantitative High-Throughput drug screen in 47 multiple myeloma cell lines against the NCATS MIPE library collection: OPM1_PLB cell viability assay (AID 1918989); further: nearly all actives have a fitted effect of over 40% in size
# How it was run: as §2
# [16] = Quantitative High-Throughput drug screen in 47 multiple myeloma cell lines against the NCATS MIPE library collection: SKMM1_PLB cell viability assay (AID 1919863); conditions: SKMM1 myeloma viability, CellTiter-Glo ATP, 48 h; viability: hits give low values; further: nearly all actives have a fitted effect of over 35% in size
# How it was run: as §2
# [17] = Quantitative High-Throughput drug screen in 47 multiple myeloma cell lines against the NCATS MIPE library collection: U266_ATCC cell viability assay (AID 1919864); further: nearly all actives have a fitted effect of over 35% in size
# How it was run: as §2
# [18] = Quantitative High-Throughput drug screen in 47 multiple myeloma cell lines against the NCATS MIPE library collection: XG6_PLB cell viability assay (AID 1919865); further: nearly all actives have a fitted effect of over 40% in size
# How it was run: as §2
# [19] = Quantitative High-Throughput drug screen in 47 multiple myeloma cell lines against the NCATS MIPE library collection: XG1_PLB cell viability assay (AID 1919866); further: nearly all actives have a fitted effect of over 35% in size
# How it was run: as §2
# [20] = Quantitative High-Throughput drug screen in 47 multiple myeloma cell lines against the NCATS MIPE library collection: MM1S_ATCC cell viability assay (AID 1918980); further: nearly all actives have a fitted effect of over 45% in size
# How it was run: as §2
# Potency means the concentration at half of the fitted maximal effect.
Structure (SMILES),Potency [1],Potency [2],Potency [3],Potency [4],Potency [5],Potency [6],Potency [7],Potency [8],Potency [9],Potency [10],Potency [11],Potency [12],Potency [13],Potency [14],Potency [15],Potency [16],Potency [17],Potency [18],Potency [19],Potency [20]
Cc1ccc(-c2ncn(-c3ccc(Nc4nccc(-c5cccc(N6CCOCC6)c5)n4)cc3)n2)cn1,83.3 nM (active),29.6 nM (active),469 nM (active),2350 nM (active),93.5 nM (active),264 nM (active),662 nM (active),105 nM (active),132 nM (active),148 nM (active),74.3 nM (active),166 nM (active),132 nM (active),52.6 nM (active),83.3 nM (active),235 nM (active),132 nM (active),132 nM (active),93.5 nM (active),
CC(C)c1nn(-c2c(Cl)cccc2Cl)c2nc(Cc3ccc(OCCO)cc3)[nH]c(=O)c12,166 nM (active),inactive,148 nM (active),148 nM (active),132 nM (active),105 nM (active),235 nM (active),41.8 nM (active),132 nM (active),296 nM (active),,118 nM (active),74.3 nM (active),74.3 nM (active),132 nM (active),332 nM (active),209 nM (active),83.3 nM (active),187 nM (active),
CN1CCC(CNc2ccc3ncc(-c4cccc(OC(F)(F)F)c4)n3n2)CC1,3320 nM (active),9350 nM (active),18700 nM (active),18700 nM (active),18700 nM (active),7430 nM (active),20900 nM (active),20900 nM (active),26400 nM (active),18700 nM (active),7430 nM (active),20900 nM (active),4690 nM (active),14800 nM (active),6620 nM (active),23500 nM (active),9350 nM (active),5900 nM (active),5900 nM (active),7430 nM (active)
COc1ccc(F)c(F)c1C(=O)c1cnc(NC2CCN(S(C)(=O)=O)CC2)nc1N,2090 nM (active),296 nM (active),2640 nM (active),2640 nM (active),1320 nM (active),1870 nM (active),3720 nM (active),2090 nM (active),2960 nM (active),2350 nM (active),1320 nM (active),1320 nM (active),1660 nM (active),1320 nM (active),1870 nM (active),2960 nM (active),2640 nM (active),1050 nM (active),1660 nM (active),1660 nM (active)
COc1cc2c(cc1-c1c(C)noc1C)ncc1[nH]c(=O)n([C@H](C)c3ccccn3)c12,8330 nM (active),743 nM (active),26.4 nM (active),7430 nM (active),296 nM (active),3320 nM (active),,,372 nM (active),662 nM (active),,469 nM (active),18700 nM (active),1050 nM (active),1480 nM (active),743 nM (active),18700 nM (active),5260 nM (active),5900 nM (active),
CC(C)=CCCC(C)=CCCC(C)=CCSc1ccccc1C(=O)O,5260 nM (active),5900 nM (active),4180 nM (active),1320 nM (active),1480 nM (active),526 nM (active),33.2 nM (active),3320 nM (active),,1660 nM (active),,1320 nM (active),,1480 nM (active),14800 nM (active),2640 nM (active),372 nM (active),4180 nM (active),662 nM (active),5260 nM (active)
Nc1ncnc2c1c(-c1cnc3[nH]ccc3c1)nn2C1CCCC1,83.3 nM (active),1050 nM (active),10500 nM (active),187 nM (active),105 nM (active),235 nM (active),1870 nM (active),,148 nM (active),1870 nM (active),93.5 nM (active),1870 nM (active),1180 nM (active),3320 nM (active),590 nM (active),4690 nM (active),14800 nM (active),526 nM (active),209 nM (active),2960 nM (active)
COC(=O)[C@]12CCC(C)(C)C[C@@H]1[C@@H]1C(=O)C=C3[C@@]4(C)C=C(C#N)C(=O)C(C)(C)[C@@H]4CC[C@@]3(C)[C@]1(C)CC2,296 nM (active),74.3 nM (active),209 nM (active),1320 nM (active),209 nM (active),,743 nM (active),264 nM (active),743 nM (active),,526 nM (active),662 nM (active),,209 nM (active),209 nM (active),469 nM (active),264 nM (active),372 nM (active),166 nM (active),418 nM (active)
